# Tests used:
# Assay in all cases: DAPPL (digital affinity profiling via proximity ligation, sequencing); 10 mM Tris-HCl pH 7.5, 50 mM NaCl, 1 mM DTT, 4% glycerol, room temperature, 30 min; GST-TFs on glutathione beads, 16-mer random dsDNA library, 0.1% formaldehyde crosslink after washing; high values mean tight binding
# [1] = target: T1, FLI1 (Homo sapiens, UniProt Q01543 1-452); conditions: protein: recombinant; tags: N-terminal GST; dsDNA, one strand shown
# T1 sequence: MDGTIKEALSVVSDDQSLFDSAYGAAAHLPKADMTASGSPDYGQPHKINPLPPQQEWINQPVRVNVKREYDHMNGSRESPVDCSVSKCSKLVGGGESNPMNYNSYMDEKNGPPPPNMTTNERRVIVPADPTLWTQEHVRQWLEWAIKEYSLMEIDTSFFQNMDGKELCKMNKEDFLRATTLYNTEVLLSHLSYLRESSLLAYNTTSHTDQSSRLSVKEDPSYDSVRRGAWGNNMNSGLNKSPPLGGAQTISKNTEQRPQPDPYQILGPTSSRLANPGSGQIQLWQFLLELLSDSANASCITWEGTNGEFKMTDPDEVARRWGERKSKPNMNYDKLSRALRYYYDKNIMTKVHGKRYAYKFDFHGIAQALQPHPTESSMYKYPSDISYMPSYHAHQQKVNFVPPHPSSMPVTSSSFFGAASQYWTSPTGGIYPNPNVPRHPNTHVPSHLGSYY
# In short: (§1)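 Human transcription factors carrying a GST fusion were produced in yeast, bound to glutathione beads, tagged with DNA barcodes and pooled together with a tag-only sample. Each pool was held with 200 nmole of a random double-stranded 16-mer DNA library in Tris/NaCl/DTT/glycerol buffer for 30 min at room temperature, then washed, crosslinked in 0.1% formaldehyde, proximity-ligated with BsaI/T4 ligase (1 h, 37 °C), PCR-amplified and sequenced on an Illumina NextSeq500. Binding signal is the read frequency of each hexamer for a given factor divided by its frequency in the tag-only sample.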
# [2] = target: T2, ELK1 (Homo sapiens, UniProt P19419 1-428); conditions: protein: recombinant; tags: N-terminal GST; dsDNA, one strand shown
# T2 sequence: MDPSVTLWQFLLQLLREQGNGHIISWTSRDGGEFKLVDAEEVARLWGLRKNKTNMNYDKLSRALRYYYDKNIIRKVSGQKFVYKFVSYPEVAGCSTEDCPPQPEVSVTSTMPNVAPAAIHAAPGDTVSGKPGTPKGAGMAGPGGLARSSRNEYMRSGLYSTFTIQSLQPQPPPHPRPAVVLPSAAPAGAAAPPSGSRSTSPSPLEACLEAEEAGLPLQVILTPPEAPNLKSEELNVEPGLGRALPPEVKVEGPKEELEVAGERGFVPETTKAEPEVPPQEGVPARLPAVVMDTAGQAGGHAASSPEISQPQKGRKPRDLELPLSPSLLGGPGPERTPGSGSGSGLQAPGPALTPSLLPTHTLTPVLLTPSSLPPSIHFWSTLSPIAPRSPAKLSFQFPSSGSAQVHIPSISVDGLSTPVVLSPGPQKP
# In short: as §1
# [3] = target: T3, GABPA (Homo sapiens, UniProt Q06546 1-454); conditions: protein: recombinant; tags: N-terminal GST; dsDNA, one strand shown
# T3 sequence: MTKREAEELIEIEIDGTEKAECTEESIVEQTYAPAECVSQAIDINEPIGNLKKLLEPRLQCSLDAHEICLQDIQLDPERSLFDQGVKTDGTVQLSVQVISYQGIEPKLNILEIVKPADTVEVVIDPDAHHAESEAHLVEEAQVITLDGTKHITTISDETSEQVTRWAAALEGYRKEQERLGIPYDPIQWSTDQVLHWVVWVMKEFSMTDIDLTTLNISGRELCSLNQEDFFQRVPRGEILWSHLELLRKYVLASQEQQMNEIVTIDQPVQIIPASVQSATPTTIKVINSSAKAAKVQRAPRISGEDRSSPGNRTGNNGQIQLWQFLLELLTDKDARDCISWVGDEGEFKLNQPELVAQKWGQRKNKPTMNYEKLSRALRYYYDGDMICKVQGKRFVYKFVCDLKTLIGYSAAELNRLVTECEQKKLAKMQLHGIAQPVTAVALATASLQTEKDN
# In short: as §1
# [4] = target: T4, ERG (Homo sapiens, UniProt P11308 1-479); conditions: protein: recombinant; tags: N-terminal GST; dsDNA, one strand shown
# T4 sequence: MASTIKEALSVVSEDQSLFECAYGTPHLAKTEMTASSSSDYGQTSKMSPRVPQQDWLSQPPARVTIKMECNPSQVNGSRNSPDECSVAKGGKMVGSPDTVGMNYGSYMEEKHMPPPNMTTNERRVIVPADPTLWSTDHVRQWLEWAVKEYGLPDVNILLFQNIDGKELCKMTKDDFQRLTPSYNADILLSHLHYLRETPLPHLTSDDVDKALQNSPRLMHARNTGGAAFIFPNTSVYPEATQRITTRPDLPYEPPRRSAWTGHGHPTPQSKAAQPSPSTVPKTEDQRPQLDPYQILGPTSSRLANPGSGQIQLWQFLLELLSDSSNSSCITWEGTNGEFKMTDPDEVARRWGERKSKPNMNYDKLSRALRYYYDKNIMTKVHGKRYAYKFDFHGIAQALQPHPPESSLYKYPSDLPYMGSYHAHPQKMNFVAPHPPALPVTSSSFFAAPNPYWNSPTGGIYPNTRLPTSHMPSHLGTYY
# In short: as §1
# [5] = target: ELF1 (Homo sapiens, UniProt P32519 1-619); conditions: protein: recombinant; tags: N-terminal GST; dsDNA, one strand shown
# In short: as §1
# [6] = target: T5, EHF (Homo sapiens, UniProt Q9NZC4 1-300); conditions: protein: recombinant; tags: N-terminal GST; dsDNA, one strand shown
# T5 sequence: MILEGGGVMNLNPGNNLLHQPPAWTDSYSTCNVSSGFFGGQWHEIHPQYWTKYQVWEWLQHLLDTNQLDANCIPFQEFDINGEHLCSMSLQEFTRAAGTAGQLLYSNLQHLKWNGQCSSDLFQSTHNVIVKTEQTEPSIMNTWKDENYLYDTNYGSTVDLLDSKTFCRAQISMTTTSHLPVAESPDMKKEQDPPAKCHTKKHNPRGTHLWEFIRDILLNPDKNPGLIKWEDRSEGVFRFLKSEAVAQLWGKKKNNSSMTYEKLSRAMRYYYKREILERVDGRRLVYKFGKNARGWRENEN
# In short: as §1
# [7] = target: SPI1 (Homo sapiens, UniProt P17947 1-270); conditions: protein: recombinant; tags: N-terminal GST; dsDNA, one strand shown
# In short: as §1
# [8] = target: T6, ELK3 (Homo sapiens, UniProt P41970 1-407); conditions: protein: recombinant; tags: N-terminal GST; dsDNA, one strand shown
# T6 sequence: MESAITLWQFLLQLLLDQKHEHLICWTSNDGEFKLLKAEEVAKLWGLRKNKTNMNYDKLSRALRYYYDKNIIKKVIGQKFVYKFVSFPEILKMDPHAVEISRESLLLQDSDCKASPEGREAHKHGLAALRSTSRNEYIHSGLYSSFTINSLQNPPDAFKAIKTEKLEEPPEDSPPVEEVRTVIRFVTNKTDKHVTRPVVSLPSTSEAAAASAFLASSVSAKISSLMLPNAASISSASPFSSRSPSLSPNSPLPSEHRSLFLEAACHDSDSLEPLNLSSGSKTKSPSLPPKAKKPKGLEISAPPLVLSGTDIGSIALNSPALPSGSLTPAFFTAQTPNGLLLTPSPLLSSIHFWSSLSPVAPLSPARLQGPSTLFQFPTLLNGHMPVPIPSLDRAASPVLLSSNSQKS
# In short: as §1
# [9] = target: T7, FEV (Homo sapiens, UniProt Q99581 1-238); conditions: protein: recombinant; tags: N-terminal GST; dsDNA, one strand shown
# T7 sequence: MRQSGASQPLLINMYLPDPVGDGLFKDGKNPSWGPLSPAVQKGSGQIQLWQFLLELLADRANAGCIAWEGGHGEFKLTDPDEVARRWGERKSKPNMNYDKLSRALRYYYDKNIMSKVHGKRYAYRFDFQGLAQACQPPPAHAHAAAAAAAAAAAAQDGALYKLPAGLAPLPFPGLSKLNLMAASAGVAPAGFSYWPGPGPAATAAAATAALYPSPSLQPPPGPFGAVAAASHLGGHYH
# In short: as §1
# [10] = target: ETV5 (Homo sapiens, UniProt P41161 1-510); conditions: protein: recombinant; tags: N-terminal GST; dsDNA, one strand shown
# In short: as §1
# [11] = target: HSF1 (Homo sapiens, UniProt Q00613 1-529); conditions: protein: recombinant; tags: N-terminal GST; chain copies: 3; dsDNA, one strand shown
# In short: as §1
# [12] = target: T8, SPIC (Homo sapiens, UniProt Q8N5J4 1-248); conditions: protein: recombinant; tags: N-terminal GST; dsDNA, one strand shown
# T8 sequence: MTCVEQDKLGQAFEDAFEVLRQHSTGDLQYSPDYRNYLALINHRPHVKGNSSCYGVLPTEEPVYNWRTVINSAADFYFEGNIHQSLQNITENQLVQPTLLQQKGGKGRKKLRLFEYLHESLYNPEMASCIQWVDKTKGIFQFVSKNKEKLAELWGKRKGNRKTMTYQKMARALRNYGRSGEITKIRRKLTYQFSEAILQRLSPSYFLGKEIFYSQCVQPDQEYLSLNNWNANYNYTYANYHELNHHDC
# In short: as §1
# [13] = target: ELF4 (Homo sapiens, UniProt Q99607 1-663); conditions: protein: recombinant; tags: N-terminal GST; dsDNA, one strand shown
# In short: as §1
# [14] = target: T9, ELK4 (Homo sapiens, UniProt P28324-2 1-405); conditions: protein: recombinant; tags: N-terminal GST; dsDNA, one strand shown
# T9 sequence: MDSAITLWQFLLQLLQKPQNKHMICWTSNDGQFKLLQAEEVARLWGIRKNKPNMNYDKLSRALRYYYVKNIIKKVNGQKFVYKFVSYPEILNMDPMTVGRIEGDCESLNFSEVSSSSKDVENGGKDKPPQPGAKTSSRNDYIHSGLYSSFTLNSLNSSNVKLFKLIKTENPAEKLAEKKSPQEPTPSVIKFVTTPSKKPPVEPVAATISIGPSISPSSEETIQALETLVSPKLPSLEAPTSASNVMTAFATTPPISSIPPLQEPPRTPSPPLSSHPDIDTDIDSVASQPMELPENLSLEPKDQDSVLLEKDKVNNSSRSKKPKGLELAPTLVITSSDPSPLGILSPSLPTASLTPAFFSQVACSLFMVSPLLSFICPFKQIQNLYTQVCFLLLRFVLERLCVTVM
# In short: as §1
# [15] = target: T10, ETV2 (Homo sapiens, UniProt O00321 1-342); conditions: protein: recombinant; tags: N-terminal GST; dsDNA, one strand shown
# T10 sequence: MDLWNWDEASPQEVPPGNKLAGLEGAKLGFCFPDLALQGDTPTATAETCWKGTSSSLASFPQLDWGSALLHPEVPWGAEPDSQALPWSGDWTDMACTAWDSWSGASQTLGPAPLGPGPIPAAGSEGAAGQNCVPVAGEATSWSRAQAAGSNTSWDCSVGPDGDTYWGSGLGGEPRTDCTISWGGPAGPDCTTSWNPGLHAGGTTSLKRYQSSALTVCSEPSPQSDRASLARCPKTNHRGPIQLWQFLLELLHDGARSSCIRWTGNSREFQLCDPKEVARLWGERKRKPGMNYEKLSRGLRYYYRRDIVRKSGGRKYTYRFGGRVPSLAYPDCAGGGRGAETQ
# In short: as §1
# [16] = target: T11, ELF3 (Homo sapiens, UniProt P78545 1-371); conditions: protein: recombinant; tags: N-terminal GST; dsDNA, one strand shown
# T11 sequence: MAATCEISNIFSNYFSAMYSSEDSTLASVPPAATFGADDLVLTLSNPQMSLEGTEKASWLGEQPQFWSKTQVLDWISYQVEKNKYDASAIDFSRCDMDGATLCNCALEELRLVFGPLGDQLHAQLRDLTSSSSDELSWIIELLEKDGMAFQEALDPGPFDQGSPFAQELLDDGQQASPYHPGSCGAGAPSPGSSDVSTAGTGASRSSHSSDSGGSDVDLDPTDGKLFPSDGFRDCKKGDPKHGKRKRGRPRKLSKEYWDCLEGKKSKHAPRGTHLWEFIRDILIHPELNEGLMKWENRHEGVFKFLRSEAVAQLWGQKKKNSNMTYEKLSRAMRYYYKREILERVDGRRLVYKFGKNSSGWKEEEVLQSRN
# In short: as §1
# [17] = target: ETV1 (Homo sapiens, UniProt P50549 1-477); conditions: protein: recombinant; tags: N-terminal GST; dsDNA, one strand shown
# In short: as §1
# Chain of HSF1 (Q00613 whole entry): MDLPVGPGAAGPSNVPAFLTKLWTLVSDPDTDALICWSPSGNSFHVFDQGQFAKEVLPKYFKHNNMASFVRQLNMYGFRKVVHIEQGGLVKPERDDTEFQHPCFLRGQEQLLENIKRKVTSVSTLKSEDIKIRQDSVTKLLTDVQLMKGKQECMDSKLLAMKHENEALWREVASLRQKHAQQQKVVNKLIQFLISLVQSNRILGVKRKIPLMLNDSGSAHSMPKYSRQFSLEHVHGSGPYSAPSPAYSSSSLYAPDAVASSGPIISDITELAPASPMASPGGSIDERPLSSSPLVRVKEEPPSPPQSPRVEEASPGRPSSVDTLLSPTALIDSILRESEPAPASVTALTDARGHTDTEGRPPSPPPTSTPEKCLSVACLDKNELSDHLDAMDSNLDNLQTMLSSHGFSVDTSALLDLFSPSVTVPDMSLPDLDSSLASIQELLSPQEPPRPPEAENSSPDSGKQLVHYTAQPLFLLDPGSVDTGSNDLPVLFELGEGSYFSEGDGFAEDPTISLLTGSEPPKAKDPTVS
# Chain of ELF4 (Q99607 whole entry): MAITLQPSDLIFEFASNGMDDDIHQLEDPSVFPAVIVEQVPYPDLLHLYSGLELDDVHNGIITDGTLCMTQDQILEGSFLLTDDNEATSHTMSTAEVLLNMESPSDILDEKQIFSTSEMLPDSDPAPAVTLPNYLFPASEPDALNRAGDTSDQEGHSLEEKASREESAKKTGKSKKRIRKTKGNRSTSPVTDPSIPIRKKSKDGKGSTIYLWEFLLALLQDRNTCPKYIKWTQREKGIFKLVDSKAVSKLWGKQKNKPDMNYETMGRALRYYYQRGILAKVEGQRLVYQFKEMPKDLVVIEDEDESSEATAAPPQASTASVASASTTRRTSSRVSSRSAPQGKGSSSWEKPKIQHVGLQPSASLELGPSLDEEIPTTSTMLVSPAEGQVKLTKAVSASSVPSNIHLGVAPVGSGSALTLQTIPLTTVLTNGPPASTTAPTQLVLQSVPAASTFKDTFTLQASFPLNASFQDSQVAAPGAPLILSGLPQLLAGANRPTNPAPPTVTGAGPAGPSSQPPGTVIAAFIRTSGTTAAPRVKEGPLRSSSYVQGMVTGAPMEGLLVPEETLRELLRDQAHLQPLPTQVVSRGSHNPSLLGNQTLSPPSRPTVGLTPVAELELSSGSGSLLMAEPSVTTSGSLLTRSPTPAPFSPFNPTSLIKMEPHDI
# Chain of ETV1 (P50549 whole entry): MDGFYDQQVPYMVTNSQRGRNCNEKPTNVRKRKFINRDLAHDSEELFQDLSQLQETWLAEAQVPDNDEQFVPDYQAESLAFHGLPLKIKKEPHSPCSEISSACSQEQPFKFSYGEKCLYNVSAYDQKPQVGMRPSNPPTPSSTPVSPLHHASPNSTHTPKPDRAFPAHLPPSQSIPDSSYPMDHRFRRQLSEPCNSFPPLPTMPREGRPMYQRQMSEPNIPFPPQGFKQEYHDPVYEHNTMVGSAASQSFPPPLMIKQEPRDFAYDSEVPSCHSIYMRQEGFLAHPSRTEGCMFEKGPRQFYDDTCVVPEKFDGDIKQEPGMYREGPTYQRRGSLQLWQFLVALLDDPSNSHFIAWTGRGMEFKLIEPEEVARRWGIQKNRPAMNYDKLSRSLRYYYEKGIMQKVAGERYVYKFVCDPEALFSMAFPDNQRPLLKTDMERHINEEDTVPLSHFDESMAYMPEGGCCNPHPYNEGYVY
# Chain of ETV5 (P41161 whole entry): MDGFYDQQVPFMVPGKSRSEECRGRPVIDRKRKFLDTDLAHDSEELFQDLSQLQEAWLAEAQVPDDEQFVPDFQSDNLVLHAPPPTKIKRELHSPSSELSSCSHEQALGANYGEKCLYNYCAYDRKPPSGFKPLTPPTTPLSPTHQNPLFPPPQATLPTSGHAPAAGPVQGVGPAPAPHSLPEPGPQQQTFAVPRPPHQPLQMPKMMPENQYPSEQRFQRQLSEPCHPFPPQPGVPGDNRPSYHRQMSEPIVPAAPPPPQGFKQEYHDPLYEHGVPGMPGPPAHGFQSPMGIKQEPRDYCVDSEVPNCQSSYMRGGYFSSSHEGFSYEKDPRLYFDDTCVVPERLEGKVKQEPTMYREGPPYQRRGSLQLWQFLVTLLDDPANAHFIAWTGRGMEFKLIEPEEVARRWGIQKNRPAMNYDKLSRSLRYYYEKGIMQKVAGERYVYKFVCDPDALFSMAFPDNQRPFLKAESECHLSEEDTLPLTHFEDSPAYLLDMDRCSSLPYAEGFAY
# Chain of ELF1 (P32519 whole entry): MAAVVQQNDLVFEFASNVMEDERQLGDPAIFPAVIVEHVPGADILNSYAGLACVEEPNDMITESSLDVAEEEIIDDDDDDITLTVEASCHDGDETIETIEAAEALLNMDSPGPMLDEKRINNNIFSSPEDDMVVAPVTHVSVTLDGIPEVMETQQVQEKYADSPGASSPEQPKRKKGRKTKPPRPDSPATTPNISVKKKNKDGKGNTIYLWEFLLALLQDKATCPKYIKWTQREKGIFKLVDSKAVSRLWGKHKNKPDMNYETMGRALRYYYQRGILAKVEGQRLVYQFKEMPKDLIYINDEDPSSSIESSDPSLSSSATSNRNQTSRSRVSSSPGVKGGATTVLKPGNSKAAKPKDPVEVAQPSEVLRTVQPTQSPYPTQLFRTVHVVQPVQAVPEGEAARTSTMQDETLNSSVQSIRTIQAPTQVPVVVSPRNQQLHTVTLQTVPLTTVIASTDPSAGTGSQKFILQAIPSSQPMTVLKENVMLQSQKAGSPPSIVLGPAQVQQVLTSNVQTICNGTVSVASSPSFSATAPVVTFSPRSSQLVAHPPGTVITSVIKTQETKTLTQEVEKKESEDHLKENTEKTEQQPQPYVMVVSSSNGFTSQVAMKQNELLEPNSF
sequence,measurement,setting,value
CACGAA,binding signal,[1],"1.05 fold enrichment (6-mer frequency, TF over GST control)"
same,binding signal,[2],"1.15 fold enrichment (6-mer frequency, TF over GST control)"
same,binding signal,[3],"1.19 fold enrichment (6-mer frequency, TF over GST control)"
same,binding signal,[4],"1.1 fold enrichment (6-mer frequency, TF over GST control)"
same,binding signal,[5],"1.11 fold enrichment (6-mer frequency, TF over GST control)"
same,binding signal,[6],"1.07 fold enrichment (6-mer frequency, TF over GST control)"
same,binding signal,[7],"1.06 fold enrichment (6-mer frequency, TF over GST control)"
same,binding signal,[8],"1.03 fold enrichment (6-mer frequency, TF over GST control)"
same,binding signal,[9],"1.09 fold enrichment (6-mer frequency, TF over GST control)"
same,binding signal,[10],"1.1 fold enrichment (6-mer frequency, TF over GST control)"
same,binding signal,[11],"1.39 fold enrichment (6-mer frequency, TF over GST control)"
same,binding signal,[12],"1.12 fold enrichment (6-mer frequency, TF over GST control)"
same,binding signal,[13],"1.2 fold enrichment (6-mer frequency, TF over GST control)"
same,binding signal,[14],"1.3 fold enrichment (6-mer frequency, TF over GST control)"
same,binding signal,[15],"1.18 fold enrichment (6-mer frequency, TF over GST control)"
same,binding signal,[16],"1.07 fold enrichment (6-mer frequency, TF over GST control)"
same,binding signal,[17],"1.14 fold enrichment (6-mer frequency, TF over GST control)"
